Screens (PubChem)
The full list was thinned out, with hits kept by preference.
aSyn yeast rescue – qHTS of alpha-syn Inhibitors: NCGC Sytravon Library Screen; S. cerevisiae alpha-synuclein toxicity rescue, BacTiter-Glo growth, 24 h; Potency, µM (doses to about 46.1 µM), actives largely listed as activators; 94,000 tested, 0.02% active; active = well fitted activation curve with a large enough effect; also: 0% is about no effect
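Growth restoration measured by BacTiter-Glo luminescence after 24 hr at 30 deg C; alpha-synuclein yeast, raffinose-pregrown to mid-log, were added at OD600=0.02 in galactose medium onto pinned compounds.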
* marks the source's active call; other numbers are inactive results; i = inactive. Potency is read from the fitted curve at half-maximal effect.

SMILES | aSyn yeast rescue
COCCCNC(=O)Cn1c(=O)n(CCCC(=O)NCc2ccc(C)cc2)c(=O)c2ccccc21 | i
CC1=Nc2cc(C(=O)NCc3ccccc3Cl)ccc2Sc2c(C)ccc(C)c21 | i
Cc1ccc(S(=O)(=O)c2nc(-c3ccc(F)cc3)oc2SCC(=O)c2ccccc2)cc1 | i
Cc1ccccc1Nc1cc(C(=O)NCc2cccs2)c2ccccc2n1 | i
CCCOc1ccc(CN(C(=O)c2cc(=O)c3ccc(C)cc3o2)C2CCS(=O)(=O)C2)cc1 (configuration not stated) | i
Cc1nc2scc(C)n2c(=O)c1S(=O)(=O)Nc1cccc(O)c1 | i
CCOc1ccc(-c2cccc(NS(=O)(=O)c3ccc(Cl)s3)c2)nn1 | i
CCOC(=O)N1CCN(C(=O)CN(c2cccc(Cl)c2C)S(=O)(=O)c2ccc(C)cc2)CC1 | i
COc1cc(NC(=O)C2=C(C)Nc3nnnn3C2c2ccc(SC)cc2)c(OC)cc1Cl (configuration not stated) | i
Cc1nc2scc(C)n2c(=O)c1S(=O)(=O)Nc1cccc(C(F)(F)F)c1 | 11.2µM*
CCOC(=O)c1ccc(NC(=O)C(C)N(c2ccc(OCC)cc2)S(C)(=O)=O)cc1 (configuration not stated) | i
Cc1ccc(-c2nc(S(=O)(=O)c3ccc(C)cc3)c(SCC(=O)c3ccccc3)o2)cc1 | 17.8µM*
Cc1oc(-c2cccc(Cl)c2)nc1CSCC(=O)NCc1ccccc1Cl | 20µM*
N#C/C(=C\c1cc(Br)c(O)c(Br)c1)c1nc2ccccc2c(=O)[nH]1 | i
COc1cccc(CNS(=O)(=O)c2c(C)nc3scc(C)n3c2=O)c1 | i
Cc1ccc(CNC(=O)CSCc2nc(-c3ccc(Cl)cc3)oc2C)cc1 | i
CCOc1ccccc1N(C)C(=O)Cn1cnc2sc(C)c(S(=O)(=O)N3CCC(C)CC3)c2c1=O | i
COc1ccc(C2CC(=O)c3cc(-c4nc(-c5cccc([N+](=O)[O-])c5)cs4)c(=O)n(-c4ccc(F)cc4)c3C2)cc1 (configuration not stated) | i
CCCCOc1nnc(-c2ccc(OCC)cc2)c2ccccc12 | i
Cc1cccc(C)c1Nc1c(-c2ccc(Cl)s2)nc2ncccn12 | i
CC1CCCCN1c1c(S(=O)(=O)c2ccc(Cl)cc2)cnc2ccccc12 (configuration not stated) | i
Cc1cc(Nc2ccccc2C)nc(-n2nc(C)cc2C)n1 | i
COc1ccc(CNC(=O)c2cc3cc(S(=O)(=O)N4CCCCC4)ccc3n2C)c(OC)c1 | i
O=C(CSc1oc(-c2ccc(F)cc2)nc1S(=O)(=O)c1ccccc1)c1ccc(Cl)cc1 | i
Cc1oc(-c2ccc(Cl)cc2)nc1CSCC(=O)NCc1ccccc1Cl | i
COc1cc(C2CC(=O)c3c([nH]c(C(=O)OC4CCCC4)c3C)C2)cc(OC)c1OC (configuration not stated) | i
CCCS(=O)(=O)N1CCC(n2c(C)nc3cccnc32)CC1 | i
CC1CN(C(=O)Nc2ccc(C(=O)NCc3cccc(F)c3)cc2)c2ccccc2S1 (configuration not stated) | i
